Source: PubChem BioAssay
The source made the active and inactive calls.

How the values were obtained:
[1] = optical density shifts of acrAB sulA E. coli – strain DRC41, OD650, 48 h, E. coli filamentation inducer project, primary screen (AID 1152); conditions: higher = more signal, called active from +8 up or from −8 down;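 also: E. coli MC1000 strain DRC41 lacking acrAB efflux pump and sulA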
[2] = probe aLefty1 binding on compound microarray – biochemical, small-molecule microarray, 635/667 nm fluorescence, primary screen (AID 1153); conditions: higher = more signal;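 also: score merges spot fluorescence with signal-to-noise ratio from the scanned slide images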
[3] = plasmodial surface anion channel blockers, osmotic lysis – cell-based, P. falciparum Indochina, OD700, 1 h, primary screen (AID 1154); conditions: P. falciparum Indochina infected RBC osmotic lysis, higher = more signal, called active from +8 up or from −8 down
[4] = plasmodial surface anion channel blockers, osmotic lysis – cell-based, P. falciparum Indochina, OD700, 2 h, primary screen (AID 1155);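 also: lysis reports solute entry through the parasite surface anion channel PSAC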; conditions: P. falciparum Indochina infected erythrocytes, higher = more signal, called active from +8 up or from −8 down
[5] = changes in parasitized red cell lysis, either direction – P. falciparum Indochina, OD700, 3 h, PSAC antagonist project, primary screen (AID 1156); conditions: P. falciparum-infected erythrocytes, osmotic lysis, higher = more signal, called active from +8 up or from −8 down
[6] = plasmodial surface anion channel blockers, osmotic lysis – cell-based, P. falciparum Indochina, OD700, 18 h, primary screen (AID 1157); conditions: P. falciparum Indochina infected erythrocytes, osmotic lysis OD700, 18 h; higher = more signal, called active from +8 up or from −8 down
[7] = S6 kinase pathway phospho-S6 level changes – cell-based, A549, cytoblot, luminescence, serum-stimulated, primary screen (AID 1158); conditions: 5 h, higher = more signal;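 also: serum-stimulated A549 lung adenocarcinoma cells; signal is phosphorylated S6 detected by cytoblot immunostaining with HRP secondary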
[8] = biological target: NADPH oxidase 2 (Homo sapiens) (UniProt P04839); assay: compounds shifting NOX2 Amplex Red fluorescence – cell-based, HEK293-NOX2, PMA-stimulated, NOX inhibitor project, primary screen (AID 1159); conditions: 45 min, higher = more signal, called active from +8 up or from −8 down; also: test concentration not given here
[9] = biological target: NADPH oxidase 4 (Homo sapiens) (UniProt Q9NPH5); assay: compounds shifting NOX4 Amplex Red fluorescence – cell-based, HEK293-NOX4, tetracycline-induced, NOX inhibitor project, primary screen (AID 1160); conditions: HEK293-NOX4, Amplex Red H2O2 fluorescence, 45 min; higher = more signal, called active from +8 up or from −8 down
[10] = biological target: NADPH oxidase 5 (Homo sapiens) (UniProt Q96PH1); assay: compounds shifting NOX5 Amplex Red fluorescence – cell-based, HEK293-NOX5, NOX inhibitor project, primary screen (AID 1161); conditions: HEK293-NOX5, ionomycin, 45 min, higher = more signal
NADPH oxidase 5 (Homo sapiens), sequence (Q96PH1 whole entry, looked up): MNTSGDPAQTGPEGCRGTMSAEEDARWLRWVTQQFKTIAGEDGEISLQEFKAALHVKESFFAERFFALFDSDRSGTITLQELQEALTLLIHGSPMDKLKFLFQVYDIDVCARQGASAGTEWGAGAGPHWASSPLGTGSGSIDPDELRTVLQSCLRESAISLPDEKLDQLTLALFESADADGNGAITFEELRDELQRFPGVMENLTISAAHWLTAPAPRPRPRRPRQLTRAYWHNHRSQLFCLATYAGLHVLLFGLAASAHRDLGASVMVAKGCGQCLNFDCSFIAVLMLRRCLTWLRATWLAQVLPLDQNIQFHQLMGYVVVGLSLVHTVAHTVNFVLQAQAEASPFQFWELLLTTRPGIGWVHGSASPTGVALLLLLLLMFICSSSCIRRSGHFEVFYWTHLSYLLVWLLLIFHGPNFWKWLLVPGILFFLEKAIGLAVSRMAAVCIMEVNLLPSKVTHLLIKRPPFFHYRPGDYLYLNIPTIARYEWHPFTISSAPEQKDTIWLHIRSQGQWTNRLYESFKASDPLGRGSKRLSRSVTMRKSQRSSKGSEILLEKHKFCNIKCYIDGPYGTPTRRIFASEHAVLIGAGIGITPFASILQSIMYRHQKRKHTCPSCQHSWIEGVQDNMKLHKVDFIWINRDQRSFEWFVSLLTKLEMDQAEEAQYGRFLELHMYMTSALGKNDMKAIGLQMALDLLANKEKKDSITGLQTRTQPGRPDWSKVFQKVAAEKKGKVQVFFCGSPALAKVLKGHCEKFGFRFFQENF

NADPH oxidase 2 (Homo sapiens), sequence (P04839 whole entry, looked up): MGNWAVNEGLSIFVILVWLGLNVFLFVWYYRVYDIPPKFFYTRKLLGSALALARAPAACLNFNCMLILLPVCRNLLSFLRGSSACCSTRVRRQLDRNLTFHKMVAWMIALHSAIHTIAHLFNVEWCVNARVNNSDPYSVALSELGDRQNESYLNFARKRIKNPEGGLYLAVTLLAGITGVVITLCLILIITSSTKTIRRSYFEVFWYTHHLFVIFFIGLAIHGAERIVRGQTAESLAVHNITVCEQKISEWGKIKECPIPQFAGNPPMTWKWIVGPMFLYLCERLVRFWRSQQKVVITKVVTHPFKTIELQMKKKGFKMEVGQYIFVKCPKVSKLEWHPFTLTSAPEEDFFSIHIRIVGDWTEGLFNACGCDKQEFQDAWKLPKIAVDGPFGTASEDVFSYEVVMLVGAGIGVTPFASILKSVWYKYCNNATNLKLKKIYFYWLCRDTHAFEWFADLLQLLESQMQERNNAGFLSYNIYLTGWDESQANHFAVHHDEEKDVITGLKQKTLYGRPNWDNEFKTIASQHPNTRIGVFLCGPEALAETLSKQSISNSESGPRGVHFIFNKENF
NADPH oxidase 4 (Homo sapiens), sequence (Q9NPH5 whole entry, looked up): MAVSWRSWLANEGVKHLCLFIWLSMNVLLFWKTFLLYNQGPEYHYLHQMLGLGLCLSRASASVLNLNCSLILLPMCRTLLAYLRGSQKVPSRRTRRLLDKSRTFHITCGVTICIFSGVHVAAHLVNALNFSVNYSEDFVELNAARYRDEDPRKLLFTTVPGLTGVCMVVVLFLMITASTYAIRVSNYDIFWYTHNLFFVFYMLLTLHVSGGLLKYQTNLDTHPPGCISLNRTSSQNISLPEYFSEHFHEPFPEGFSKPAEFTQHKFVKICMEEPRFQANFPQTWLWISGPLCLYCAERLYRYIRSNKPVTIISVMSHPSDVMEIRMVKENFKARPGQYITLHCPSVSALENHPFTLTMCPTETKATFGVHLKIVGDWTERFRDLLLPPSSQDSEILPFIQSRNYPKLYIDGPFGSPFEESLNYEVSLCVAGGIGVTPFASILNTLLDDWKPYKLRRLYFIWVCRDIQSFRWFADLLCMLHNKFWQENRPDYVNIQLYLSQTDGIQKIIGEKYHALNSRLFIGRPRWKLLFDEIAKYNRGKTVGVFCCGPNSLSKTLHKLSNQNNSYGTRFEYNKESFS

Row | Structure (SMILES) | z-score [1] | composite z-score [2] | z-score [3] | z-score [4] | z-score [5] | z-score [6] | z-score [7] | z-score [8] | z-score [9] | z-score [10]
1 | Cc1ccc([C@H]2C(C(=O)O)=C[C@@H](C)N2S(=O)(=O)c2ccc(C)cc2)cc1 | -0.832 (inactive) | -0.149 | 1 (inactive) | 0.587 (inactive) | 0.018 (inactive) | 0.39 (inactive) | -0.848 | 0.534 (inactive) | 0.259 (inactive) | 0.101
2 | Cc1ccccc1C(O)C1C=CC2C(=O)N(C)C(=O)C2N1N1CCCCC1 (stereo not given) | -1.52 (inactive) | 0.563 | 0.234 (inactive) | 0.479 (inactive) | 0.126 (inactive) | 1.02 (inactive) | -0.467 | -0.182 (inactive) | 0.0457 (inactive) | -1.46
3 | COc1ccc([Si](C)(C)[C@@H]2[C@@H](CCn3cc([C@H](O)c4ccccc4)nn3)O[C@]3(C(=O)N(Cc4cccc(N5CCOC5=O)c4)c4ccccc43)[C@H]2C)cc1 | 1 (inactive) | -0.328 | 26.3 (active) | 12.8 (active) | 1.33 (inactive) | 1.68 (inactive) | 0.324 | -0.662 (inactive) | 2.29 (inactive) | 1.84
4 | C#CCN(C(/C=C/c1ccccc1)CO)C(C(=O)O)c1ccccc1 (stereo not given) | 1.86 (inactive) | -0.319 | 0.175 (inactive) | -1.57 (inactive) | -0.168 (inactive) | -2.09 (inactive) | 1.81 | -0.269 (inactive) | -0.46 (inactive) | -0.191
5 | CC(=CC1CCCCC1)[C@@H](NC(=O)c1ccc(C(F)(F)F)cc1)c1ccc(-c2ccccc2)cc1 | -2.14 (inactive) | 0.117 | 3.47 (inactive) | 1.03 (inactive) | 0.482 (inactive) | 0.813 (inactive) | 0.299 | -0.709 (inactive) | -0.683 (inactive) | 0.0858
6 | CC(C)=CCCC(C)=CC(O)C1C=CC2C(=O)N(c3ccccc3)C(=O)C2N1Nc1ccccc1 (stereo not given) | -1.8 (inactive) | 0.805 | 1.37 (inactive) | 1.4 (inactive) | 1.09 (inactive) | 1.27 (inactive) | -1.29 | -1.26 (inactive) | -4.03 (inactive) | -2.54
7 | COC(=O)c1ccc(C23CC2(C(NP(=O)(c2ccccc2)c2ccccc2)c2ccccc2)C3)cc1 (stereo not given) | -0.402 (inactive) | 1.08 | 7.74 (inactive) | 0.191 (inactive) | -0.279 (inactive) | -1.02 (inactive) | 1.36 | -0.489 (inactive) | -0.652 (inactive) | -4.37
8 | O=C1O[C@H](c2ccccc2)[C@H](c2ccccc2)N2[C@H]1[C@@H](C(=O)N1CCN(c3ncccn3)CC1)[C@]1(C(=O)Nc3ccccc31)[C@H]2c1ccc(OCCO)cc1 | 2.64 (inactive) | -0.0221 | 7.83 (inactive) | 0.395 (inactive) | 0.81 (inactive) | -1.32 (inactive) | 2.11 | 0.192 (inactive) | -1.33 (inactive) | -2.84
9 | CC(C)NC(=O)[C@@]1(Cc2ccccc2I)c2ccccc2C(=O)N(Cc2ccccc2)[C@H]1c1ccc(CO)cc1 | -0.668 (inactive) | 0.018 | 4 (inactive) | 0.644 (inactive) | 1.19 (inactive) | 0.374 (inactive) | -0.0212 | 1.32 (inactive) | 1.07 (inactive) | 0.909
10 | CC(C)C[C@@H]1NC(=O)[C@@H]2C[C@H](C(=O)NCCCCCC[N+](C)(C)C)[C@H](c3ccc(O)cc3)N2C1=O | 0.55 (inactive) | 0.127 | 3.47 (inactive) | 0.637 (inactive) | -1.96 (inactive) | 0.227 (inactive) | -0.274 | 0.994 (inactive) | 0.763 (inactive) | 0.75
11 | Cc1ccc(S[C@]2(C(=O)NC3CC3)CC(=O)N(Cc3ccccc3)[C@@H]2c2ccc(CO)cc2)cc1 | -0.485 (inactive) | 0.106 | 1.28 (inactive) | 0.216 (inactive) | -0.552 (inactive) | -0.331 (inactive) | 0.0262 | -0.106 (inactive) | 1.09 (inactive) | 0.997
12 | COC(=O)[C@@]1(Cc2ccccc2)[C@H]2c3cc(C(=O)N(C)C)n(Cc4c(-c5ccccc5)noc4C)c3C[C@H]2CN1C(=O)c1ccccc1 | -2.11 (inactive) | 0.324 | 2.98 (inactive) | 1.2 (inactive) | 0.57 (inactive) | 1.11 (inactive) | -0.505 | 0.931 (inactive) | 1.32 (inactive) | 1.1
13 | [N-]=[N+]=Nc1ccccc1[C@@H]1OC(c2ccc(OCCCO)cc2)=N[C@]1(CCS(=O)(=O)c1ccccc1)C(=O)N1CCOCC1 | 0.325 (inactive) | 0.701 | 30.4 (active) | 25.4 (active) | 0.736 (inactive) | 6.38 (inactive) | -0.444 | -1.54 (inactive) | 1.47 (inactive) | 1.47
14 | C=CC[C@@H](OC(=O)Nc1ccc(OC)cc1)c1ccc(O)c2ccccc12 | 0.122 (inactive) | -0.0615 | 3.63 (inactive) | 0.661 (inactive) | -0.335 (inactive) | 0.279 (inactive) | 0.229 | -6.06 (inactive) | -1.69 (inactive) | -0.308
15 | O=C(O)[C@H]1C[C@H]2C(=O)NCC(=O)N2[C@H]1c1ccc(O)cc1 | 1.55 (inactive) | -0.0171 | 2.81 (inactive) | 0.898 (inactive) | -2.6 (inactive) | 0.276 (inactive) | 0.586 | -1.99 (inactive) | -1.12 (inactive) | -0.575
16 | CCOC(=O)C1=CC[C@@H](c2ccccc2Cl)N(S(=O)(=O)c2ccc(C)cc2)C1 | 0.0023 (inactive) | 0.276 | 4.85 (inactive) | -0.477 (inactive) | -0.981 (inactive) | -1.69 (inactive) | 0.676 | 0.358 (inactive) | -0.832 (inactive) | -0.93
17 | CC(C)(C)N1CC=CC23O[C@@H]4C=CCOC(=O)[C@@H]4[C@H]2C(=O)N(CCCCCO)[C@@H]3C1=O (stereo not given in full) | -0.197 (inactive) | -0.0094 | 0.987 (inactive) | 0.624 (inactive) | 1.47 (inactive) | 0.453 (inactive) | -0.301 | 1.27 (inactive) | 0.436 (inactive) | 1.52
18 | COc1cccc(C(=O)O[C@H]2CC[C@]3(C)C4=C(CCC3C2(C)C)[C@]2(C)CC[C@H]([C@H](C)CCCC(C)C)[C@@]2(C)CC4)c1 (stereo not given in full) | 3.47 (inactive) | 0.0752 | -0.264 (inactive) | -0.611 (inactive) | -0.306 (inactive) | -1.63 (inactive) | 0.801 | -0.606 (inactive) | 0.0302 (inactive) | 0.689
19 | CCOC(=O)C[C@H]1[C@H](OC(=O)c2ccc(-c3ccccc3)cc2)[C@@H](NC(=O)Cc2ccc(OC)cc2)c2cc(OCCCO)ccc2N1C(=O)c1ccc2ccccc2n1 | -0.667 (inactive) | -0.231 | 2.63 (inactive) | 0.393 (inactive) | -0.619 (inactive) | 0.653 (inactive) | 1.3 | 0.377 (inactive) | 1.29 (inactive) | 1.73
20 | CC(C)NC(=O)[C@@H]1c2ccccc2C(=O)N(Cc2ccccc2Cl)[C@H]1c1ccc(CO)cc1 | 1.09 (inactive) | 0.509 | 2.67 (inactive) | 1.05 (inactive) | 0.796 (inactive) | 0.183 (inactive) | -0.469 | -0.444 (inactive) | 0.715 (inactive) | 0.376
21 | COC(=O)[C@]1(Cc2ccccc2N=[N+]=[N-])N=C(c2ccc(OCCCO)cc2)O[C@@H]1c1ccccc1N=[N+]=[N-] | -1.19 (inactive) | -0.236 | 29.5 (active) | 27.4 (active) | -0.495 (inactive) | 6.35 (inactive) | 0.0559 | -0.877 (inactive) | 0.755 (inactive) | 0.677
